From ChEMBL document CHEMBL2218924, “A broad activity screen in support of a chemogenomic map for kinase signalling research and drug discovery” (Biochem J, 2013) come the findings set out here.

The target in test [1] is Ribosomal protein S6 kinase beta-1 (Homo sapiens) (UniProt P23443). Conditions: at 10 µM.
Test [2] addresses Serine/threonine-protein kinase Nek6 (Homo sapiens) (UniProt Q9HC98). Conditions: at 1 µM.
For test [3] the target is unchanged. The settings on record: at 10 µM.
In test [4] the target is Serine/threonine-protein kinase Nek7 (Homo sapiens) (UniProt Q8TDX7). Conditions: at 10 µM.
For test [5], the target named is T1, Serine/threonine-protein kinase NLK (Homo sapiens) (UniProt Q9UBE8).
T1 sequence (whole entry): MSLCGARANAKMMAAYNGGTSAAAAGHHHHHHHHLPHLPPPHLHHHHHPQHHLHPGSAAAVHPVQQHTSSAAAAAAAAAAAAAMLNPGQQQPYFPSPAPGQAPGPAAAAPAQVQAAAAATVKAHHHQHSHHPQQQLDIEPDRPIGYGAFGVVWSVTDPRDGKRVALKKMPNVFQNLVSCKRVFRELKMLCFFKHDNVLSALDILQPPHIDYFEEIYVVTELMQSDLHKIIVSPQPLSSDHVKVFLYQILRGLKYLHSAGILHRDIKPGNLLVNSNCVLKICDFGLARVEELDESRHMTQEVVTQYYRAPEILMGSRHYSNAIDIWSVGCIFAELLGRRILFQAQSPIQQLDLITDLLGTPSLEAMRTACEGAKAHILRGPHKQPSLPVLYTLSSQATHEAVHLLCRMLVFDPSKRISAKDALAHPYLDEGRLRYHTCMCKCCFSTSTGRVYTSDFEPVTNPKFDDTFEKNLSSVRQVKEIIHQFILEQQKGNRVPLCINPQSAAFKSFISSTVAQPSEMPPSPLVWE
The settings on record: at 1 µM.

The target in test [6] is Serine/threonine-protein kinase PAK 2 (Homo sapiens) (UniProt Q13177). The settings on record: at 1 µM.
For test [7] the target is unchanged. Conditions: at 10 µM.
In test [8] the target is Serine/threonine-protein kinase PAK 4 (Homo sapiens) (UniProt O96013). The settings on record: at 1 µM.
Test [9] shares this target. The settings on record: at 10 µM.
Test [10] deals with Serine/threonine-protein kinase PAK 5 (Homo sapiens) (UniProt Q9P286). Conditions: at 1 µM.
For test [11] the target is unchanged. The settings on record: at 10 µM.
The target of test [12] is Serine/threonine-protein kinase PAK 6 (Homo sapiens) (UniProt Q9NQU5). Conditions: at 1 µM.
Test [13] has the same target. Conditions: at 10 µM.
Test [14] has as its target Activated CDC42 kinase 1 (Homo sapiens) (UniProt Q07912). The settings on record: at 1 µM.
For test [15] the target is unchanged. Conditions: at 10 µM.
The target in test [16] is ALK tyrosine kinase receptor (Homo sapiens) (UniProt Q9UM73). Conditions: at 1 µM.
Test [17] deals with T1, Serine/threonine-protein kinase NLK (Homo sapiens). The settings on record: at 10 µM.
Test [18] has as its target Ribosomal protein S6 kinase beta-1 (Homo sapiens) (UniProt P23443). Conditions: at 1 µM.
For test [19], the target named is PAS domain-containing serine/threonine-protein kinase (Homo sapiens) (UniProt Q96RG2). Conditions: at 10 µM.
The target in test [20] is Serine/threonine-protein kinase Nek7 (Homo sapiens) (UniProt Q8TDX7). The settings on record: at 1 µM.

Sequence of Activated CDC42 kinase 1 (Homo sapiens) (Q07912 whole entry, looked up): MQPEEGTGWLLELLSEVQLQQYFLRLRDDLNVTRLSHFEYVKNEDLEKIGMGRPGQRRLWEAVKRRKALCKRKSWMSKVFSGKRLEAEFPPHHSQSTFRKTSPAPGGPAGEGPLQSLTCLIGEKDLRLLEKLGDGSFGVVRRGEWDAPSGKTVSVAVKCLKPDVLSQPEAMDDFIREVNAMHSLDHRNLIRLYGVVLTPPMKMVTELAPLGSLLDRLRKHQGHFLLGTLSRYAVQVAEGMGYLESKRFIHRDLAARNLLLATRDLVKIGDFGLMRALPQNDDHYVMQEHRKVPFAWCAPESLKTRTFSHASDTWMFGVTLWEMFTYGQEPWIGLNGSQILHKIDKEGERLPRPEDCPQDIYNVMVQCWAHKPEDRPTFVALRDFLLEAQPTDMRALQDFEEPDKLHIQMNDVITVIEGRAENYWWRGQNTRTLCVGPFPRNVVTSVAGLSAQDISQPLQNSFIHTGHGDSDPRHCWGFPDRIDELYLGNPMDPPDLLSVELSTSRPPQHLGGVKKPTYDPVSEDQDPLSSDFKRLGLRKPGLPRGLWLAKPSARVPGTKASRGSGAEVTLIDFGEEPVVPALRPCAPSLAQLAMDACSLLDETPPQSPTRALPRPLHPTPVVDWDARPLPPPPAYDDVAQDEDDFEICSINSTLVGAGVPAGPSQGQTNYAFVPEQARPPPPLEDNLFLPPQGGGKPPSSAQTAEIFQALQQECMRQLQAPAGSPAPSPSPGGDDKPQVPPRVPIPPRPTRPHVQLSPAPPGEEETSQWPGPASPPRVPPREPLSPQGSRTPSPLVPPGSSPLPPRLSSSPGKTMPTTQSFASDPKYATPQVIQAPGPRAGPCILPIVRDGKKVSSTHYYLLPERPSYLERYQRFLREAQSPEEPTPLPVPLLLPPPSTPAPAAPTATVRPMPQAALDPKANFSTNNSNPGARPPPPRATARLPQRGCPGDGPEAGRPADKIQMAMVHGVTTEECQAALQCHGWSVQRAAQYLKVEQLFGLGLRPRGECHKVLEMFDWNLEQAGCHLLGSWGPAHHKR
Sequence of ALK tyrosine kinase receptor (Homo sapiens) (Q9UM73 19-1620 limits assumed): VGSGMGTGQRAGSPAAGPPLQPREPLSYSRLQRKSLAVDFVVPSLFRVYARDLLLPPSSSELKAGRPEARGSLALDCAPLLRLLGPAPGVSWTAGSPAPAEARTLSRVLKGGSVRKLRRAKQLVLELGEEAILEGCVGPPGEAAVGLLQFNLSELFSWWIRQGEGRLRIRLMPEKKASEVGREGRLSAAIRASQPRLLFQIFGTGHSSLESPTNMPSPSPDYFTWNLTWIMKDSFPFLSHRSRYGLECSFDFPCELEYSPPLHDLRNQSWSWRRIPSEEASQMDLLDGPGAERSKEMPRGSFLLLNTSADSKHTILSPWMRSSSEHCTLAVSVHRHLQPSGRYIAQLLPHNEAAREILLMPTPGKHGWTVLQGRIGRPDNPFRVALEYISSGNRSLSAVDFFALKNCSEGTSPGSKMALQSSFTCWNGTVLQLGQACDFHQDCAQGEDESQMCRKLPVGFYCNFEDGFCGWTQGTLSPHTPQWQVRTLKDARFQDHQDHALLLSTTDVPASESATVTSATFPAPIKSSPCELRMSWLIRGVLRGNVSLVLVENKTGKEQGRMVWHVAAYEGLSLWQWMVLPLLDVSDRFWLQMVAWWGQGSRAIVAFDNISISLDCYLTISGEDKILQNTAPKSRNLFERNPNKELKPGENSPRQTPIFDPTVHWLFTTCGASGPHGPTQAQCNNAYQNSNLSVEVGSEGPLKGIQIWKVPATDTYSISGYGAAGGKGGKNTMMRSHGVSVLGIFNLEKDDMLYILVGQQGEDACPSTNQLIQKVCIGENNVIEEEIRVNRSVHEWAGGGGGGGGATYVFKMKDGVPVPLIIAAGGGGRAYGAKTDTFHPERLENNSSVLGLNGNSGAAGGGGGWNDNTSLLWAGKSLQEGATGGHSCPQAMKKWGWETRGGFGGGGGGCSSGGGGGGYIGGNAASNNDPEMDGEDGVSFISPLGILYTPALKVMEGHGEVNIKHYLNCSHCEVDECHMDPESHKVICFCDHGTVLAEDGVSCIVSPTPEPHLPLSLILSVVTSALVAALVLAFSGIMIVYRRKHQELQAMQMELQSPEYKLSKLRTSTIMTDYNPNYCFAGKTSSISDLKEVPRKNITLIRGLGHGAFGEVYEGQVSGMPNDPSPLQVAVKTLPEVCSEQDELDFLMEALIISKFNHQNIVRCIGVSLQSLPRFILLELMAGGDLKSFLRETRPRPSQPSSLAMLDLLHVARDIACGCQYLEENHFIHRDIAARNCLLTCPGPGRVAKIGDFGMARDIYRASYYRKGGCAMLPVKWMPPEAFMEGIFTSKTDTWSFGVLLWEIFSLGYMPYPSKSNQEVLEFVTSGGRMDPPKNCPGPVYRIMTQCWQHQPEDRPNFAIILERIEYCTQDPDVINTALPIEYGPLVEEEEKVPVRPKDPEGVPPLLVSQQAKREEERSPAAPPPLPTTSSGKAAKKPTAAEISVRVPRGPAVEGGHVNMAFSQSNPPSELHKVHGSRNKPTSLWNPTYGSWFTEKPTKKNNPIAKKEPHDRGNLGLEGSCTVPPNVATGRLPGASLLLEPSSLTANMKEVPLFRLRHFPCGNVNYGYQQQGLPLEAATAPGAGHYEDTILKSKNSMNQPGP
Sequence of Serine/threonine-protein kinase PAK 6 (Homo sapiens) (Q9NQU5 whole entry, looked up): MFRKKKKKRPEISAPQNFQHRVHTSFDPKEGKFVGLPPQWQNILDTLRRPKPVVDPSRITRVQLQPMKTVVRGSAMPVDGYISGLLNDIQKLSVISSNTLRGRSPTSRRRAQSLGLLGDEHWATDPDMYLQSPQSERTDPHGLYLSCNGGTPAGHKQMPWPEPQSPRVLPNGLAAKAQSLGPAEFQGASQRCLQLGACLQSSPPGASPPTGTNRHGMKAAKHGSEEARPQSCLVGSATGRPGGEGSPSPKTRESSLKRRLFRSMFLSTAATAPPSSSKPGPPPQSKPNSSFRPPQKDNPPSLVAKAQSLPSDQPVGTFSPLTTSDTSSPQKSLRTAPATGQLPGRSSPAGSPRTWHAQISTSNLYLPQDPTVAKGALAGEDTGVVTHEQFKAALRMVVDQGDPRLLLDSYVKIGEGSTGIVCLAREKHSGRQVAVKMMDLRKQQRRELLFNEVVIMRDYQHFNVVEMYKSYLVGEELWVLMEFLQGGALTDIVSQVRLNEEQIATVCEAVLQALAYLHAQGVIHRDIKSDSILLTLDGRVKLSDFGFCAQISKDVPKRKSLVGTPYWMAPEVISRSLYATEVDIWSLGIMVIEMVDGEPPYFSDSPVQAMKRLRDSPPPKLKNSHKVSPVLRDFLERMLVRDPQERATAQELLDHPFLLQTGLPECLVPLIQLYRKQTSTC
Sequence of Serine/threonine-protein kinase PAK 5 (Homo sapiens) (Q9P286 whole entry, looked up): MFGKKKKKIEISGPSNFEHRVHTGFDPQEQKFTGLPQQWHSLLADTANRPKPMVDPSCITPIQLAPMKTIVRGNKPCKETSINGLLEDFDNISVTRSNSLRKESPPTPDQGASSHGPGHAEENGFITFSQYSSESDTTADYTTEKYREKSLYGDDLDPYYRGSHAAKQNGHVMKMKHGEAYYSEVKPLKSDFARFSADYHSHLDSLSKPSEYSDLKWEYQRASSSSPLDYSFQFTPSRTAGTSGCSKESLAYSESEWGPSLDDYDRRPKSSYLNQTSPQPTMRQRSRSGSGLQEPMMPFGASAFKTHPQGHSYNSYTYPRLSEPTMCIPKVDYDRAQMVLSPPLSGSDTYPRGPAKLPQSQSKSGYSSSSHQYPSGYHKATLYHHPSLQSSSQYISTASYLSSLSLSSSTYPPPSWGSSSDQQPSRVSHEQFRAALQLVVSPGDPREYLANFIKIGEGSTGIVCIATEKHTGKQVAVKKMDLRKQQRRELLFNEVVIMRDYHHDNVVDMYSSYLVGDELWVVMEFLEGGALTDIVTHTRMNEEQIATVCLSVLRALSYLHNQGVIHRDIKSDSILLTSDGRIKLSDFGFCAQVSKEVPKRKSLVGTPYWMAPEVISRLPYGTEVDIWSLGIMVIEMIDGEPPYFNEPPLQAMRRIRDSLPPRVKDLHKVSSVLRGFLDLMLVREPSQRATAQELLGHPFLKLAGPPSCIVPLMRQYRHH
Sequence of Serine/threonine-protein kinase PAK 4 (Homo sapiens) (O96013 whole entry, looked up): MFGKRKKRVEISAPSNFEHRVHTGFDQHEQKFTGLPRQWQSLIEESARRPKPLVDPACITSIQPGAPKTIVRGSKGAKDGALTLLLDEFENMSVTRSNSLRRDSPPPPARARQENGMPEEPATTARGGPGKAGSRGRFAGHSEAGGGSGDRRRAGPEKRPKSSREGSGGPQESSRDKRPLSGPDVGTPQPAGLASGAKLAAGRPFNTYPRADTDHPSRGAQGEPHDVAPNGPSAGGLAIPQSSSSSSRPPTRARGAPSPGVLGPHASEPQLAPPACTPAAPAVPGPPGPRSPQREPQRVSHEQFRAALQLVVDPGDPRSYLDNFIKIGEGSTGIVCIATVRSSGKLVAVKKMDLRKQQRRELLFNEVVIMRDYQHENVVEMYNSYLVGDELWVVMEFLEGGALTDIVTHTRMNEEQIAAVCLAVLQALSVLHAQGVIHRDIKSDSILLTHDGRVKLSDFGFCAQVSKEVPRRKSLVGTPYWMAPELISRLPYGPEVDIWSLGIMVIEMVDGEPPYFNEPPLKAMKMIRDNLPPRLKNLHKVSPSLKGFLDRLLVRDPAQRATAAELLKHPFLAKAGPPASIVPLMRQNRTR
Sequence of Serine/threonine-protein kinase Nek7 (Homo sapiens) (Q8TDX7 whole entry, looked up): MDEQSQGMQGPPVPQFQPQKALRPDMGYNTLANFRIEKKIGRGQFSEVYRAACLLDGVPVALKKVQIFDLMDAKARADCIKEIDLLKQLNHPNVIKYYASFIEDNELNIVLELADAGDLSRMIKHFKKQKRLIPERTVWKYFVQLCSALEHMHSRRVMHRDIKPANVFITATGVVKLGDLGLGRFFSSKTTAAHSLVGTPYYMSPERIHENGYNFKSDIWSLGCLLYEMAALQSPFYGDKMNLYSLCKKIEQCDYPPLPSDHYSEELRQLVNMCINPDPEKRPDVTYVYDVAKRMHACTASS

Regarding `CCCCc1c(-c2ccc(OC)cc2)[nH]c2nccnc12`, the residual activity in [1] was 70%; in [2] it was 113% (inactive); in test [3], 100%; in test [4], 112% (inactive); in test [5], 83%; in [6] it was 112%. For the same compound, the residual activity in [7] came out at 103%; in test [8], 60%; in [9], 68%; in test [10], 63%; in test [11] it was 64%; in [12] it was 92%. In addition, the residual activity in [13] worked out at 60%; in [14], 24%; in [15], 5%; in test [16], 70%.
For the compound `O=S(=O)(c1cccc2cnccc12)N1CCCNCC1`, the residual activity came out at 25% in test [1], 106% in test [8] and 101% in [9].
For the compound `CCN1/C(=C/C(C)=O)Sc2ccc(OC)cc21`, the residual activity in [5] was 76%; in test [17] it was 77%; in test [11], 80%; in test [14] it was 81%; in [15], 64%.
Consider `CCCCc1c(-c2ccc(O)cc2)[nH]c2nccnc12`, for which the residual activity in test [18] turned out to be 88%; in test [1], 54%; in test [5] it was 88%; in [17], 59%; in test [10] it was 56%; in test [11] it was 36%. Moreover, the residual activity is 94% in test [12]; 47% in test [13]; 26% in test [14]; 6% in [15]; 71% in [16].
Regarding `CCN(CC)CCNC(=O)c1c(C)[nH]c(/C=C2\C(=O)Nc3ccc(Cl)cc32)c1C`, the residual activity stood at 24% in test [18]; 4% in test [1]; 52% in [8]; 11% in [9]; 30% in [10]; 8% in test [11]. For the same compound, the residual activity was 73% in test [12]; 28% in [13]; 49% in test [19]; 25% in test [14]; 1% in [15]; 8% in [16].
Consider `N#C/C(=C\c1ccc(O)c(O)c1)C(=O)NCc1ccccc1`, for which the residual activity was 65% in test [1]; 101% (inactive) in test [20]; 125% (inactive) in [4]; 103% in test [6]; 85% in test [7]; 85% in test [11]. The figures for the residual activity in [19], in test [14] and in test [15] were 55%, 88% and 62%, respectively.
On to `Fc1ccc(-c2nc3n(c2-c2ccncc2)CCS3)cc1`, for which the residual activity is 92% in test [18]; 62% in test [1]; 52% in [5]; 20% in [17]; 87% in [14]; 79% in test [15]. Further, the residual activity in test [16] turned out to be 86%.
For the compound `O=c1c(-c2ccc(F)cc2)c(-c2ccncc2)[nH]n1-c1ccc(Cl)cc1`, the residual activity was 129% in [18]; 101% (inactive) in test [2]; 42% in test [5]; 12% in test [17]; 66% in test [15].
For `CC(C)N(CCC(=O)c1ccc2ccccc2c1)Cc1ccccc1`, the residual activity in [18] was determined as 77%; in test [1], 53%; in test [7] it was 81%; in test [8], 88%; in [9], 79%; in test [14] it was 68%. The residual activity in [15] is 63%; in test [16] it was 74%.
With `COc1ccc(COc2ccc(Cc3cnc(N)nc3N)cc2OC)cc1`, the residual activity in [18] was 80%; in test [1] it was 51%; in [11], 100%; in [14], 79%; in test [15], 68%; in test [16], 74%.
`NC(=O)c1cccc(-c2cc(Nc3ccc(OC(F)(F)F)cc3)ncn2)c1`: the residual activity in [18] was found to be 97%; in [1] it was 74%; in test [5], 94%; in [17] it was 40%; in [10] it was 92%; in [11] it was 84%. Also, the residual activity in [15] was 86%.
Consider `CCOC(=O)c1c(C)[nH]c(/C=C2\C(=O)Nc3ccccc32)c1C`, for which the residual activity in test [8] amounted to 90%; in test [9], 94%; in [12], 91%; in test [13], 99%; in [19], 93%; in test [14], 73%. The residual activity in [15] worked out at 64%; in test [16] it was 80%.
As for `O=C(Nc1ccc(Cl)cc1)c1ccccc1NCc1ccncc1`, the residual activity was 135% in test [18]; 120% (inactive) in [4]; 100% in test [8]; 99% in [9]; 117% in test [10]; 128% in test [11]. Moreover, the residual activity in [15] was 76%.
Consider `c1ccc(-c2cnc(Nc3ccc(OCCN4CCCC4)cc3)s2)cc1`, for which the residual activity is 61% in [18]; 52% in test [1]; 112% in [5]; 56% in test [17]; 105% in test [8]; 76% in [9]. The results for the residual activity in [19], in test [14] and in test [15] were 62%, 68% and 16%, respectively.
On to `O=C(CCCc1ccc(-c2ccccc2F)cc1)Nc1ccc(O)cc1`, for which the residual activity in [2] was 112% (inactive); in [3], 127%; in test [5], 106%; in [17], 100%; in [6] it was 106%; in [8], 103%. Moreover, the residual activity came to 91% in test [9]; 104% in [10]; 95% in test [11]; 96% in test [12]; 103% in test [13]; 108% in test [19]. The residual activity in [14] stood at 89%; in [15] it was 75%; in test [16], 88%.
For the compound `Nc1nc(Nc2ccc(S(N)(=O)=O)cc2)nn1C(=O)c1c(F)cccc1F`, the residual activity was 105% (inactive) in [2]; 115% in test [3]; 111% (inactive) in [20]; 105% (inactive) in [4]; 75% in test [5]; 34% in test [17]. In addition, the residual activity in test [6] stood at 118%; in test [9], 17%; in test [10], 71%; in [11], 24%; in [12], 79%; in test [13] it was 34%. The residual activity came out at 50% in test [14], 9% in test [15] and 77% in test [16].
